These results are taken from PubChem BioAssay AID504850 (National Center for Advancing Translational Sciences (NCATS), 2011).

In all, about 2,300 compounds went through this assay and about 1,200 (52%) were called active. Inconclusive results (about 34%) are left out. So high a share suggests a set chosen from earlier hits. This is one part of the list. Unmarked numbers belong to inactive results. Calls come from the whole dose curve; as a rule, active = well fitted inhibition curve with a large enough effect; inconclusive = small, poorly fitted or top-dose-only effect, or effect the other way; inactive = no such curve, though single readings can be large or run the other way.
% is set by controls: 0 for no effect and ±100 for the full control effect; potency is the fitted concentration of half-maximal effect.

A short description of this experiment: Confirmation screen for delayed death inhibitors of the malarial parasite plastid, 48 hour incubation. Note: nearly all actives have a fitted effect of over 65% in size. As to conditions: P. falciparum-infected erythrocytes, luciferase growth; series mostly up to 28.7 µM; activity change, negative = inhibition: at the top concentration. The source says: The goal of this screen is to discover new antimalarial compounds that act by inhibiting the development of the apicoplast in the malarial parasite Plasmodium falciparum. The biochemical processes that make this organelle essential for erythrocytic stage parasites are not well understood. However, antibiotics, such as azithromycin and tetracycline, which target the apicoplast translational machinery, have a potent antimalarial effect. […] We have developed a cell-based assay that measures parasite growth based on the expression of an integrated copy of a firefly luciferase reporter. To detect small molecules that cause this "delayed death phenotype, erythrocytes infected with the luciferase-expressing parasites were incubated with compounds for either one or two generations, corresponding to 48 and 96 hours, respectively. Compounds that inhibit parasite growth in the second generation, but not the first, should be enriched in antimalarials that target the apicoplast. Growth inhibition is detected by a decrease in luciferase activity. MLPCN Grant: R21 NS059500 Assay Provider: David Fidock and Eric Ekland, Columbia University Keywords: NIH Roadmap, MLPCN, MLI, MLSMR, qHTS, NCGC, qHTS, malaria, luciferase, viability
Four microliters of culture medium (RPMI 1640 with 0.5% w/v Albumax (GIBCO), 24 mM sodium bicarbonate and 10 ug/mL gentamycin) were dispensed by a Multi-drop Combi into white solid 1536-well plates (Grenier) and 23 nL compound was added by a pin tool. Four microliters of infected erythrocytes (2% hematocrit, 0.1% parasitemia final concentration) in culture medium were dispensed and the plates incubated for 48 hours at 37 C in 5% CO2. Two microliters of luciferase detection reagent was added and luminescence was detected by a ViewLux (PerkinElmer) reader.
For `CCOC(=O)c1sc(NC(=O)CSc2ncccn2)nc1C`, the “activity change, negative = inhibition” value is -42.1%.

On to `Cc1ccc(N2C(=O)N3[C@H](c4ccc(F)cc4)[C@@H]4C(=O)N(C5CCCCC5)C(=O)[C@@H]4[C@]3(Cc3ccccc3)C2=O)cc1`, for which the Potency was 5.62 µM (active).

In the case of `C=CCN=c1scc(-c2ccc(F)cc2)n1/N=C/c1ccccn1`, the Potency was 6.31 µM (active).

For `CC1C/C(=C/c2ccncc2)C(=O)/C(=C/c2ccncc2)C1` (stereo unspecified), the Potency is 3.98 µM (active).

As to `Cn1nc(CC(=O)Nc2ncc(Br)s2)c2ccccc2c1=O`, the Potency is 11.2 µM (active).

Take `O=C(Nc1ccc(N2CCN(C(=O)c3cccs3)CC2)cc1)c1ccc([N+](=O)[O-])o1`: the Potency was 3.55 µM (active).

For `O=C(CCc1ccccc1)NNC(=O)c1ccccn1`, the Potency is 7.94 µM (active).

As to `CC(=O)/C=C/c1ccc2ccccc2n1`, the Potency is 12.6 µM (active).

As for `CN1CCN(C(=O)CCN2C(=O)/C(=C/c3cccc(Br)c3)SC2=S)CC1`, the Potency is 11.2 µM (active).

As for `CSCCn1c(C(C)(C)C)cc(C(=O)O)c1C`, the “activity change, negative = inhibition” value was 18.3%.

As to `C=CCn1cccc(/C=C/C(=O)c2ccc(C(C)(C)C)cc2)c1=S`, the Potency is 1.26 µM (active).

For the compound `Cc1ccc(NC2=C/C(=N\S(=O)(=O)c3cccs3)c3ccccc3C2=O)c(C)c1`, the Potency is 0.282 µM (active).

As for `CCOc1ccc(C2C3=C(Nc4nc(N)[nH]c(=O)c42)c2ccccc2C3=O)cc1` (stereo unspecified), the Potency is 14.1 µM (active).

With `Cc1cccc(C2Nc3ccccc3C(=O)N2c2ccccc2)n1` (stereo unspecified), the “activity change, negative = inhibition” value was -25.3%.

Take `O=C(NC1C=CS(=O)(=O)C1)c1sc2ccccc2c1Cl` (stereo unspecified): the Potency is 6.31 µM (active).

Turning to `COc1ccc(S(=O)(=O)NCc2ccco2)cc1-c1nnc2c3ccccc3c(C)nn12`, the Potency was 11.2 µM (active).

On to `CCc1nn2c(=O)cc(COc3ccc(NC(=O)c4ccco4)cc3)nc2s1`, for which the “activity change, negative = inhibition” value is -43.4%.

Regarding `COc1cc2cc[n+](Cc3ccc([N+](=O)[O-])cc3)cc2cc1OC`, the Potency is 5.01 µM (active).

On to `NC(=O)COc1ccc(C(=O)/C=C2/C(=O)Nc3ccccc32)cc1`, for which the “activity change, negative = inhibition” value is -13.9%.

As to `CSC1=NC(C)(C)C=C(/C=C/c2c(Cl)cccc2Cl)N1`, the Potency was 10 µM (active).

`CC1CCC(NC(=O)CN(C)S(=O)(=O)c2ccc3c(c2)c(=O)n(C)c(=O)n3C)CC1` (stereo unspecified): the Potency was 10 µM (active).

On to `CC(=O)N1c2ccc(S(=O)(=O)NCCC(=O)NC3CCCC(C)C3C)cc2CC1C` (stereo unspecified), for which the Potency was 15.8 µM (active).

On to `Cc1ccc(NC(=O)CSc2nc3ccccc3c(=O)n2CCCN2CCCCC2)cc1Cl`, for which the Potency is 7.94 µM (active).

For `COCCNCC(=O)NC12CC3CC(CC(C3)C1)C2`, the “activity change, negative = inhibition” value was 7.82%.

With `CC(C)[C@H](NC(=O)N1CCn2c1nc1ccccc12)C(=O)N[C@H](C(=O)O)c1ccccc1`, the “activity change, negative = inhibition” value was -7.59%.

With `c1ccc2c(c1)Nc1cc3ccccc3cc1S2`, the Potency is 5.01 µM (active).

For the compound `COc1ccc(CN2CCN(C(=O)c3ccc(CNS(=O)(=O)c4ccc(C)cc4)cc3)CC2)c(OC)c1OC`, the Potency is 12.6 µM (active).

Consider `CC(C)NC(=O)c1onc(CSc2cccc(F)c2)c1C(=O)O`, for which the “activity change, negative = inhibition” value is -9.89%.

Take `CCOC(=O)C1=C(C)N=c2s/c(=C\c3ccc(OCC(=O)O)cc3)c(=O)n2C1c1ccc(OC(C)C)cc1` (stereo unspecified): the Potency is 5.01 µM (active).

As for `CSc1ccccc1OCc1cc(C(=O)NCCn2ccnc2C)no1`, the “activity change, negative = inhibition” value is 15.8%.

Take `O=C(N/N=C/C(Cl)=C\c1ccccc1)c1cccs1`: the Potency is 5.01 µM (active).

As for `CC(C)(C)c1ccc(C(=O)Nc2sc3c(c2C(=O)O)CCC3)cc1`, the Potency is 11.2 µM (active).

Turning to `COc1ccc(C)cc1S(=O)(=O)N1CCN(S(=O)(=O)c2cc(C(=O)O)ccc2C)CC1`, the Potency was 11.2 µM (active).

Turning to `COc1cccc(NC(=O)CSc2nc3ccccc3nc2N2CCCC2)c1`, the Potency was 14.1 µM (active).

On to `CCNc1nc(NCC)n2c(SCC(=O)Nc3ccccc3F)nnc2n1`, for which the Potency was 12.6 µM (active).

With `Cc1ccc(Nc2cc(C)nc3ccc(C)cc23)cc1`, the Potency was 10 µM (active).

As to `CC(C)(C)OC(=O)[C@H](Cc1ccccc1)NC(=O)c1nc[nH]c1C(=O)N1CCN(C(=O)OC(C)(C)C)CC1`, the Potency was 12.6 µM (active).

Regarding `Cn1cc([N+](=O)[O-])c(C(=O)Nc2nccs2)n1`, the “activity change, negative = inhibition” value is 0.495%.

For the compound `O=C(NCc1ccco1)c1cc2sccc2n1Cc1ccc(F)cc1`, the Potency was 12.6 µM (active).

Take `CCCc1c(NC(=O)Nc2ccc(F)cc2)cnn1-c1ccccc1`: the Potency is 15.8 µM (active).

On to `O=[N+]([O-])c1ccc(Sc2cccc3cccnc23)c([N+](=O)[O-])c1`, for which the Potency is 4.47 µM (active).

Turning to `C=CCNC(=O)c1onc(CSc2ccc(F)c(F)c2)c1C(=O)O`, the “activity change, negative = inhibition” value was -2.36%.

`O=C(C1=C[C@@H](c2csc3ccccc23)C[C@@H](OCCCCO)O1)N1CCN(Cc2ccc3c(c2)OCO3)CC1`: the Potency was 10 µM (active).

As to `COC(=O)CC1C(=O)NCCN1C(=S)Nc1ccc(F)cc1` (stereo unspecified), the Potency is 14.1 µM (active).

Take `CCN(Cc1ccccc1)C(=O)CSc1ncn[nH]1`: the “activity change, negative = inhibition” value was -18.7%.

As to `CCCc1nnc(NC(=O)CCC(=O)N2CCN(Cc3ccc(Cl)cc3)CC2)s1`, the Potency was 12.6 µM (active).

Regarding `CC(=O)NC(C)c1nc2ccccc2n1CC(=O)N1C(C)CCCC1C` (stereo unspecified), the “activity change, negative = inhibition” value was -18.3%.

As to `CCCN1C2=C(C(=O)CCC2)C(c2ccc(O)c(Br)c2)C2=C1CCCC2=O`, the Potency was 12.6 µM (active).

On to `CC(C)c1ccc(/C=C/C(=O)NC(=S)NN2CCOCC2)cc1`, for which the “activity change, negative = inhibition” value is -43.1%.

Turning to `Cc1c(OCC(=O)NCc2cccnc2)ccc2c3c(c(=O)oc12)CCCC3`, the Potency was 10 µM (active).

Take `Cc1ccc(S(=O)(=O)N2CCN(C(=O)c3cc(S(=O)(=O)N(C)C)ccc3N3CCCC3)CC2)c(C)c1`: the Potency was 12.6 µM (active).

`COc1ccc(Nc2cc(Cl)ccc2C(=O)O)cn1`: the “activity change, negative = inhibition” value is -43.1%.

Turning to `CCCNC(=O)COC(=O)c1ccccc1C(=O)c1ccc(Cl)c([N+](=O)[O-])c1`, the Potency was 12.6 µM (active).

As to `Clc1cccc(CN2CCc3c([nH]c4ccccc34)C2)c1`, the Potency was 12.6 µM (active).

Turning to `CCOC(=O)c1ccc2c(c1)n(CC)c(/C=C/N(C)c1ccccc1)[n+]2CC`, the Potency is 0.447 µM (active).

For `O=C(CSc1nc2ccccc2c(=O)n1Cc1ccc(C(=O)NC2CC2)cc1)NCc1ccco1`, the Potency was 14.1 µM (active).
